Reference: PubChem BioAssay

Biological target: PEG-3 (UniProt Q6IN02)
Assay: inhibition of PEG-3 promoter-driven reporter – cell-based, HeLa, luciferase, CREF/GAPDH counter-screen panel, dose response (AID 624167)
Conditions: CREF/GAPDH counter-screens; HeLa PEG-Prom luciferase reporter, overnight, run 1, dose range 1, at 100 µM (top of the series) unless noted

Sequence of PEG-3 (Q6IN02 whole entry, looked up): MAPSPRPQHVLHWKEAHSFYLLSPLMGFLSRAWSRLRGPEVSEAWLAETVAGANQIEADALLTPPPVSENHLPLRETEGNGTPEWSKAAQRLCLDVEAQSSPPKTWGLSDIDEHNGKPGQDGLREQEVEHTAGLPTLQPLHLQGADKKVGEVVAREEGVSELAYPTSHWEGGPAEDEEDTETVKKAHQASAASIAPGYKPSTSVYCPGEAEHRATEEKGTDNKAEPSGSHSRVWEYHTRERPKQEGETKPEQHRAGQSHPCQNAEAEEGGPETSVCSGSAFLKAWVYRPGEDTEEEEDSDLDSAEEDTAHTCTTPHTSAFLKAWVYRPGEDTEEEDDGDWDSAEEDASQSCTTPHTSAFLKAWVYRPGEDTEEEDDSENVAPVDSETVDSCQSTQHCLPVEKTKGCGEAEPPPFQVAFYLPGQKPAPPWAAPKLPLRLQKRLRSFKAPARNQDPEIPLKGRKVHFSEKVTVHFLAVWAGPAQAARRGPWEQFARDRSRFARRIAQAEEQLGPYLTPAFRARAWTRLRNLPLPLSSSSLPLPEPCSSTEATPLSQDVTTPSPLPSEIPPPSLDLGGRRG

Structure (SMILES) | inhibition [%]
O=C(c1cc(-c2cccs2)nn1-c1ccccc1)N1CCN(S(=O)(=O)c2ccccc2)CC1 | -25.3
COc1cccc(-c2cnc3c(NC=O)cc(-c4cccc(C(=O)N(C)C)c4)cn23)c1 | 98.8
O=[N+]([O-])c1ccc(-c2nc(Nc3cccc(O)c3)c3ccccc3n2)cc1 | 99.4
CCC(C)Sc1ccc(-c2nc3ccccn3c2NCc2ccccc2)cc1OC (configuration not stated) | 102
CCn1c2ccccc2c2cc(NC(=O)C(C)OC(=O)c3ccc(NC(=O)CC#N)cc3)ccc21 (configuration not stated) | 97.5
CC(=O)c1ccc(Nc2cc(C)nc3ccc(C)cc23)cc1 | 99.2
CC(=O)c1c(NCCc2ccccc2)nc(=S)n(-c2ccccc2)c1C | 99.6
CCCCCCC=C1CCC(CN2CCCC2)C1=O (configuration not stated) | 98.4
OC[C@@H]1[C@@H](c2ccc(Cl)cc2)C(c2cccc(Cl)c2)=NN1c1ccccc1 | 102
Cc1ccc(S(=O)(=O)N(C)C)cc1NC(=O)c1cncc(Br)c1 | 82.4
c1ccc(CCCNCCCn2cnc3c(OCc4ccccc4)ncnc32)cc1 | 99.5
Cc1ccc2sc(N(CCCN(C)C)C(=O)c3ccc(S(=O)(=O)N(C)C4CCCCC4)cc3)nc2c1C | 102
CCOc1cc(CNCCO)cc(Br)c1OCc1ccccc1Cl | 100
CC1(C(=O)NCc2cccc3ccccc23)CCN1C(=O)Cc1ccc(-c2ccccc2)cc1 (configuration not stated) | 52.6
CN(C)CCNc1ccc(CO)c2oc3ccc(O)cc3c(=O)c12 | 99.1
CN(C)c1ccc(/C=N/NC(=O)c2nnn(-c3nonc3N)c2COc2ccc(F)cc2)cc1 | 2.41
O=C(NC1CCCCC1)Sc1ccc(Cl)cc1 | 102
